89 compounds from PubChem BioAssay AID2235 (The Scripps Research Institute Molecular Screening Center, 2010) can be followed below.

About 2,800 (0.88%) of roughly 320,000 compounds were called active. Shown is part of a subset that was picked to be rich in actives. Unmarked numbers belong to inactive results.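 How the source made its calls: active means inhibition above the mean inhibition of all tested compounds plus 3 SD, computed separately for each screening campaign (cut at about 15% in these data); inactive means the rest.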

The test deals with Serine/threonine-protein phosphatase PP1-alpha catalytic subunit (Homo sapiens) (UniProt P62136). The experiment in a line: PP1-alpha phosphatase inhibitors, primary screen, counter-screen for PP5 inhibitor project, biochemical, fluorescence, OMFP substrate, single point (AID 2235). The settings on record: purified PP1alpha, at 6.7 µM, hits give high values.
Serine/threonine-protein phosphatase PP1-alpha catalytic subunit (Homo sapiens), sequence (P62136 whole entry, looked up): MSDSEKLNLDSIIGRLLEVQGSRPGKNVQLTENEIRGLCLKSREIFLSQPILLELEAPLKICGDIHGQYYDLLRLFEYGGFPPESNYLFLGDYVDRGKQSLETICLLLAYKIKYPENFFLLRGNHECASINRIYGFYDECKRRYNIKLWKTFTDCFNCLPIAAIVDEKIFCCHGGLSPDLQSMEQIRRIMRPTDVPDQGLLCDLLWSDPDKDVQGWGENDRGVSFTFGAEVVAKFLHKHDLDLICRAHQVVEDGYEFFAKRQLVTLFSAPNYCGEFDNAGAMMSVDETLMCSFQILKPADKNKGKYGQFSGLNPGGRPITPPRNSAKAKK
For the compound `Cc1cc(C)n(C(=O)c2ccc(S(=O)(=O)N3CCCC3)cc2)n1`, the inhibition (in general, the relative decrease from the control value, in per cent) is 2.03%. Under `O=C(O)c1cc([N+](=O)[O-])c(Nc2cccc3ccccc23)c([N+](=O)[O-])c1` stands 3.7%; under `CN(C(=O)CN(CCO)CC(=O)N(C)C(C)(C)Cc1ccccc1)C(C)(C)Cc1ccccc1`, 21.1% (active). Turning to `COCCN(CCOC)S(=O)(=O)c1ccc(/C(O)=C(\C#N)c2nc3ccccc3[nH]2)cc1`, the inhibition is -3.73%. Regarding `COCCCNC(=O)C1CC(=O)N(c2ccc(C)cc2)C1` (centres undefined), the inhibition is 73.3% (active). The figure for `COc1ccc(NC(=O)c2cn(-c3ccccc3)nc2SC)cc1` is 0.29%. Under `Cc1ccc(C)c(Cn2cnc3c(oc4ccccc43)c2=O)c1` stands 1.24%; under `COc1ccccc1/C=N/Nc1nc(C)c(C(C)=O)s1`, 1.23%.

Regarding `Cc1nc2cc(NC(=O)NCc3ccccc3)ccc2o1`, the inhibition is -6.2%. The figure for `CS(=O)(=O)c1ccc2c(c1)SC1=NC(=O)/C(=C/c3ccco3)C(=N)N12` is 24.5% (active). Under `CCOc1cc(NC(=S)NCCCOC)c(OCC)cc1NC(=O)c1ccco1` stands -3.32%. Turning to `O=C(/C=C/c1ccco1)Nc1cccc(-c2nc3ccccc3[nH]2)c1`, the inhibition is -1.53%. The figure for `NS(=O)(=O)c1ccc(CCNC(=O)COC(=O)COc2cccc(C(F)(F)F)c2)cc1` is -0.82%; for `Cc1ccc(-c2nc3ccccc3[nH]2)cc1N` it is -2.81%.

For the compound `CCc1ccc(Nc2n[n+](-c3ccccc3)c(-c3cccc(Cl)c3Cl)s2)cc1`, the inhibition is 14.2%. Regarding `CC(=O)Oc1cc2c(C(=O)NCCN3CCOCC3)c(C)oc2c2ccccc12`, the inhibition is -0.6%. The figure for `COc1ccc(NC(=O)CSc2nnc(-c3ccccc3F)n2C2CC2)cc1S(N)(=O)=O` is -2.33%. Under `CC(C)(C)c1nnc(NC(=O)C2c3ccccc3Oc3ccccc32)s1` stands 1.1%; under `CCc1ccc(-c2nn(-c3ccccc3)cc2CSC(=N)N)cc1`, 16.1% (active); under `COc1ccc(/C=C/C(=O)OCC(=O)NCc2cccs2)cc1OC`, -2.5%. Regarding `CCN(CC)CCC(c1ccc2c(c1)OCO2)c1c(OC)cc(OC)c2c(-c3ccccc3)cc(=O)oc12` (centres undefined), the inhibition was 1.96%. Under `COc1ccc(C2=NN(C(=O)CSc3nnnn3C)C(c3ccco3)C2)cc1` (centres undefined) stands -2.47%; under `CC(C)OC(=O)c1cc(NC(=O)C2C3CCC(O3)C2C(=O)O)cc(C(=O)OC(C)C)c1` (centres undefined), 48.8% (active); under `COc1ccc2nc(/N=C(\N)NC(=O)Nc3ccccc3)nc(C)c2c1`, 7.87%. Regarding `O=C(COc1ccc(S(=O)(=O)NCc2ccccc2)cc1)N1CCOCC1`, the inhibition is 0.87%. On to `O=C(c1ccc(Cl)nc1)N1CCN(S(=O)(=O)c2ccc3c(c2)OCCO3)CC1`, for which the inhibition is 1.34%. For `CC1=NN(c2ccccc2)C(=O)C1C(=O)c1ccc([N+](=O)[O-])cc1` (centres undefined), the inhibition was -1.75%. As for `OC(CNCCc1ccc(Cl)cc1Cl)COc1ccccc1` (centres undefined), the inhibition was 10.6%. On to `Cc1ccc2nc(N3C(=O)C(O)=C(C(=O)c4ccco4)C3c3cccc(O)c3)sc2c1` (centres undefined), for which the inhibition is 21.7% (active). The figure for `CCn1c(SCC(=O)N/N=C/C=C/c2ccccc2[N+](=O)[O-])nnc1-c1ccccc1` is -0.35%; for `CCOc1ccc(C)cc1S(=O)(=O)NC1CCCCCC1` it is 0.47%. For `CSc1ccc(/C=N\NC(=O)CC(=O)NC(C)C)cc1`, the inhibition is -3.41%. In the case of `Oc1c(Cl)cc(Cl)c(Cl)c1Cc1c(O)c(Cl)cc(Cl)c1Cl`, the inhibition was 21% (active). `COc1cc(S(=O)(=O)N2CCOCC2)ccc1NC(=O)COc1ccc(N(C)S(=O)(=O)c2ccc(C)cc2)cc1`: the inhibition is 5.5%. The figure for `NC(N)=N/N=C/c1ccc(OCc2ccc(Cl)cc2Cl)cc1` is 37.2% (active); for `O=C(O)c1cccc(NC(=O)c2cc(-c3cccc(Cl)c3)nc3ccccc23)c1` it is 8.21%. In the case of `COc1ccc(CCNC(=O)COC(=O)c2ccc[nH]c2=O)cc1`, the inhibition is -2.04%. Regarding `CCCCn1c(SCC(=O)N2CCC(C(=O)OCC)CC2)nc2cc(S(N)(=O)=O)ccc21`, the inhibition was -5.51%.

As to `CCOc1ccc(NC(=O)NNC(=O)c2ccc(Cl)cc2Cl)cc1`, the inhibition is 3.13%. With `O=C(Nc1cccc(-c2nc3ccccc3[nH]2)c1)c1ccc(C(=O)Nc2cccc(-c3nc4ccccc4[nH]3)c2)cc1`, the inhibition is 18.9% (active). As for `CS(=O)(=O)N(CC(=O)N1CCN(c2cccc(Cl)c2)CC1)c1ccccc1`, the inhibition is -1.41%. Regarding `O=C1C(=O)N(CC2COc3ccccc3O2)c2ccccc21` (centres undefined), the inhibition is 18.4% (active). The figure for `COCCNC(=O)c1ccccc1NS(=O)(=O)c1ccc(C)c([N+](=O)[O-])c1` is -0.54%; for `Cc1ccc2nc(N3CCN(C(=O)c4ccco4)CC3)sc2c1` it is -4.18%; for `CCOC(=O)N1CCN(S(=O)(=O)c2cc3c(cc2C)NC(=O)CO3)CC1` it is -2.81%.

Turning to `CC(C)n1ncc2c(C(=O)NCc3ccccc3CN(C)C)cc(C3CC3)nc21`, the inhibition was 3.23%. Under `c1ccc(C2CNCc3c2ccc2ccccc32)cc1` (centres undefined) stands 3.78%. Regarding `CS(=O)(=O)C1=NN2C(=N)/C(=C\c3ccc(OCCOc4ccccc4)cc3)C(=O)N=C2S1`, the inhibition is 12.2%. Consider `O=C(Cc1cccc2ccccc12)NNC(=O)Nc1ccc(Cl)cc1`, for which the inhibition is -1.41%. Under `CCOC(=O)c1c(S(=O)(=O)Nc2ccc(CN3CCC(C)CC3)cc2)c(C)n(C)c1C` stands 2.36%; under `O=C(COC(=O)c1ccccc1SCC(=O)N1CCCC1)Nc1ccccc1OC(F)F`, -0.81%; under `CCCOc1ccc(C2C(C(=O)c3ccc(C)o3)=C(O)C(=O)N2CCCn2ccnc2)cc1` (centres undefined), 33.5% (active). The figure for `C=CCN(CC=C)S(=O)(=O)c1ccc(C(=O)Nc2sc3c(c2C(N)=O)CCCCC3)cc1` is -0.71%.

Turning to `O=C1CC(c2ccccc2)=NN1c1ccc([N+](=O)[O-])cc1`, the inhibition was 15.4% (active).

Consider `C=CCn1c(SCc2ccc(C(=O)NCCO)cc2)nc2ccccc2c1=O`, for which the inhibition is 2.26%. With `COc1ccc(/C=C2\SC(=S)N(CCCC(=O)NC3CCCC3)C2=O)cc1OC`, the inhibition is 3.46%. The figure for `Cc1ccc(Oc2nc3ccccc3n3c(C)nnc23)cc1` is -3.88%; for `CCN(CC(=O)NCc1cccs1)C(=O)c1ccc(OC)c(S(=O)(=O)N2CCOCC2)c1` it is -5.16%. The figure for `O=C(COC(=O)c1ccc(Oc2ccccc2)cc1)Nc1nnc(-c2ccccc2)o1` is 23.5% (active); for `CCN(CC)Cc1c(C(=O)N/N=C/c2cccc(OCc3ccc(F)cc3)c2)nnn1-c1nonc1N` it is -5.41%. Under `O=C(CSc1nc2ccccc2[nH]1)N/N=C/C=C\c1ccccc1[N+](=O)[O-]` stands -2.41%; under `CC1(C)O[C@@H]2[C@H](O1)[C@@H](COS(=O)(=O)O)O[C@H]2n1ccc(=O)[nH]c1=O`, 1.54%.

Take `CCCCC(=O)Nc1ccc(C(=O)Nc2cc(C(F)(F)F)ccc2Cl)cc1`: the inhibition is 1.1%.

For `COc1ccc2nc(NC(=O)c3ccc(Br)s3)sc2c1`, the inhibition is 3.31%.

Turning to `Cc1ccc(CSCC2Nc3ccc(C(=O)N4CCN(c5ccc(F)cc5)CC4)cc3NC2=O)cc1` (centres undefined), the inhibition is 17.7% (active). The figure for `COc1ccc2c(c1)c(C(=O)N/N=C/c1cccs1)c(C)n2C` is -3.65%. Regarding `CN(C(=O)COC(=O)c1cc(-c2ccco2)nc2ccccc12)C1CCS(=O)(=O)C1` (centres undefined), the inhibition is 41.1% (active). For `CCOc1ccc(C2/C(=C(/O)c3ccc4c(c3)CC(C)O4)C(=O)C(=O)N2CCCn2ccnc2)cc1` (centres undefined), the inhibition was 9.12%. Take `C#CCOCCOCCOCCNc1nc(N2CCN(C(=O)[C@H](CCCCN)n3cc([C@@H](N)C(C)CC)nn3)CC2)nc(N2CCN(C(=O)[C@H](Cc3ccc(O)cc3)n3cc([C@@H](N)C(C)CC)nn3)CC2)n1` (some centres undefined): the inhibition was 5.1%.

Turning to `Cc1ccc2cc(CCNC(=O)c3ccc4c(c3)OCO4)c(=O)[nH]c2c1`, the inhibition was 0.9%. On to `N#Cc1ccc(C(=O)OCC(=O)NC(=O)NC2CCCCC2)cc1`, for which the inhibition is 0.62%. Under `COc1cc(N2C(=O)CSC2=S)cc(OC)c1OC` stands -0.27%; under `CCOc1cc(-c2nc3cc(C)ccn3c2NCC2CCCO2)ccc1O` (centres undefined), -2.03%; under `Clc1ccc(-n2nnnc2-c2cnc(-c3ccccn3)nc2-c2cccs2)cc1`, 75.5% (active). Regarding `CC(C)Cn1c(N)c(C(=O)COC(=O)CN2C(=O)C3CC=CCC3C2=O)c(=O)n(C)c1=O` (centres undefined), the inhibition is -0.85%. Regarding `N#Cc1ccccc1S(=O)(=O)N1CCN(Cc2c(O)ccc3ccccc23)CC1`, the inhibition was 0.2%. The figure for `Cc1cc(Nc2ccccc2)n(CCC#N)n1` is -2.37%; for `CC(=O)c1ccc(N2CCN(S(=O)(=O)c3ccc4c(c3)CC(=O)N4C)CC2)cc1` it is 20.6% (active); for `COc1ccccc1NC(=O)CSc1nnc(C)n1CC1CCCO1` (centres undefined) it is -1.67%. The figure for `CS(=O)(=O)N(Cc1nc2sc3c(c2c(=O)[nH]1)CCCC3)C1CCCCC1` is 1.31%.

Consider `CCN(CC)CCCNC(=O)CCc1ccccc1`, for which the inhibition is -3.5%. The figure for `CC(C)(C)C(=O)NC(NC(=S)Nc1ccc(S(N)(=O)=O)cc1)C(Cl)(Cl)Cl` (centres undefined) is 1.25%; for `CC(=O)NCc1ccc(-c2csc(NC(=O)CCCc3nc4ccccc4c(=O)[nH]3)n2)cc1` it is -1.25%; for `CCOC(=O)N1CCN(C(c2cccnc2)c2ccc3cccnc3c2O)CC1` (centres undefined) it is 3.71%.

Consider `O=C(c1cc(C(=O)N2CCN(c3ccc(F)cc3)CC2)cc([N+](=O)[O-])c1)N1CCN(c2ccc(F)cc2)CC1`, for which the inhibition is 1.38%. Under `Cc1nc(/N=C(\N)NC(=O)NC2CCCCC2)nc2ccccc12` stands 18.6% (active); under `CCCN1CCN(C(=O)CCCNC(=O)c2ccc(Cl)cc2)CC1`, -3.09%. The figure for `O=C(/C=C/c1ccc(F)cc1)NCCNC(=O)/C=C/c1ccc(F)cc1` is -0.56%; for `OCCC1CN(Cc2ccc(Oc3ncccn3)cc2)CCN1CCc1ccccc1` (centres undefined) it is -2.28%.
